Screening data deposited in PubChem by National Center for Advancing Translational Sciences (NCATS).
This is a sample that favours compounds with a hit; in the whole collection about 9.5% have one here.
Tau ThT inhib = qHTS for Inhibitors of Tau Fibril Formation, Thioflavin T Binding. Potency, µM (titrated, usually from 57.4 µM), for the others: top-dose activity, negative = inhibition, usual class: inhibitors. 270,000 tested, 2.1% active. Microtubule-associated protein tau (Homo sapiens), P10636. AID 1460, 2008. recombinant tau K18 P301L, heparin-induced fibrillization, ThT fluorescence; note: nearly all actives have a fitted effect of over 55% in size
Target sequence (P10636 561-689 P618L limits assumed): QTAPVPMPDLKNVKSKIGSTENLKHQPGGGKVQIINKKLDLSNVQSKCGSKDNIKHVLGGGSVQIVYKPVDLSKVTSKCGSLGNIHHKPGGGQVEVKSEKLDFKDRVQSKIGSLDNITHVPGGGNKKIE
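K18 P301L tau (15 uM + 0.24 uM Alexa 594-tagged), heparin 20 uM, NaOAc pH 7, 6 h 37 C; ThT 30 uM, 1 h RT, ex 450/em 510 nm.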
Tau fluor counter = Counterscreen qHTS for Inhibitors of Tau Fibril Formation, Fluorescence Polarization. tau K18 P301L Alexa594 fluorescence, heparin fibrillization. Potency, µM (series often up to 57.7 µM), without a hit: at the top dose activity change, negative = decrease. 280,000 tested, 0.93% active. AID 1463, 2008; note: nearly all actives have a fitted effect of over 55% in size
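Human tau K18 P301L (15 uM unlabeled, 0.24 uM Alexa 594-labeled) in 100 mM sodium acetate pH 7 with 20 uM heparin, 6 hr at 37 C. ThT 30 uM added, 1 hr ambient; Alexa 594 FP and total fluorescence read at 555/632 nm.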
ALDH1A1 block = qHTS Assay for Inhibitors of Aldehyde Dehydrogenase 1 (ALDH1A1) | Aldehyde dehydrogenase 1A1 (Homo sapiens), P00352 | Purified ALDH1A1, NADH fluorescence, propionaldehyde substrate | Potency, µM (highest dose often 75.3 µM), inactives show top-dose activity, negative = inhibition, usual class: inhibitors | 220,000 tested, 7.3% active; active = well fitted inhibition curve with a large enough effect, not every such curve was filed as active; inconclusive = small, poorly fitted or top-dose-only effect, or another doubt; inactive = no such curve, though single readings can be large or run the other way;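 note: plate controls were no enzyme wells and a reference inhibitor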
Target sequence (P00352 whole entry, looked up): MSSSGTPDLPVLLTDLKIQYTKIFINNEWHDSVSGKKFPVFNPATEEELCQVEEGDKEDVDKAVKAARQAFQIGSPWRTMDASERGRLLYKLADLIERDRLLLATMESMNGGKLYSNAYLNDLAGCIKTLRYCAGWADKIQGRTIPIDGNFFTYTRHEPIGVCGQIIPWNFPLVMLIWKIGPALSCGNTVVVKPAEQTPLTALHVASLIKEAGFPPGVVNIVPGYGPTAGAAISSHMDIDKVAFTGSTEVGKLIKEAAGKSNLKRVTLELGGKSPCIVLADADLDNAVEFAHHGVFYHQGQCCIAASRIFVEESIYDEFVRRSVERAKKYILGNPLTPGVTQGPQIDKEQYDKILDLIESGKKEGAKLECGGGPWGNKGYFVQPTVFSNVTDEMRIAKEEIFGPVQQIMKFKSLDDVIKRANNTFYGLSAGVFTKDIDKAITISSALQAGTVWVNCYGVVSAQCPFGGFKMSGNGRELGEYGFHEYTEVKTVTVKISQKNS
NPSR antag = qHTS Assay for Antagonists of the Neuropeptide S Receptor: cAMP Signal Transduction | CHO-NPSR cells, cAMP TR-FRET, antagonist mode | Potency, µM (titrated, usually from 38.3 µM), without a hit: at the top dose activity change, negative = inhibition, most hits filed as inhibitors | 220,000 tested, 1% active | AID 1461, 2008; note: nearly all actives have a fitted effect of over 50% in size
Tau fibril FP = qHTS for Inhibitors of Tau Fibril Formation, Fluorescence Polarization; Microtubule-associated protein tau (Homo sapiens), P10636; K18 P301L tau heparin fibrillization, Alexa594 FP, 6 h; Potency, µM (titrated, usually from 57.7 µM), for inactives: at the highest dose activity, negative = inhibition, usual class: inhibitors; 280,000 tested, 0.39% active; AID 1468, 2008; note: nearly all actives have a fitted effect of over 55% in size
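Read-out: fluorescence polarization of Alexa 594-labeled tau (0.24 uM), 555 nm excitation, 632 nm emission. Mixtures held 15 uM unlabeled K18 P301L, compound and 20 uM heparin, pH 7 acetate buffer, incubated 6 hr at 37 C.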
HPGD block = qHTS Assay for Inhibitors of HPGD (15-Hydroxyprostaglandin Dehydrogenase); 15-hydroxyprostaglandin dehydrogenase [NAD(+)] (Homo sapiens), P15428; purified HPGD, NADH fluorescence kinetic, PGE2 substrate; Potency, µM, for inactives: at the highest dose activity change, negative = inhibition, most hits filed as inhibitors; 150,000 tested, 4.3% active; AID 894, 2007; active = well fitted inhibition curve with a large enough effect, not every such curve was filed as active; inconclusive = small, poorly fitted or top-dose-only effect, or another doubt; inactive = no such curve, though single readings can be large or run the other way
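NADH formation kinetics: reaction with 30 uM PGE2 and 1 mM NAD+ (final), 20 nM enzyme, Tris-HCl pH 8 with Tween 20, after 15 min compound preincubation at room temperature. Fluorescence change, last versus first of five reads.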
* hit, by the source's call; ? = inconclusive; · = no result shown; ! = not confirmed by another sample; [ ] = dose if it differs, or a comment. Unless noted, calls come from the whole dose curve; as a rule, active = well fitted curve in the direction sought with a large enough effect; inconclusive = small, poorly fitted or top-dose-only effect, or another doubt; inactive = no such curve, though single readings can be large; an effect the other way counts as inactive or inconclusive. Unless noted, % is set by controls: 0 for no effect and ±100 for the full control effect; potency is the fitted concentration of half-maximal effect.

SMILES	Tau ThT inhib	Tau fluor counter	ALDH1A1 block	NPSR antag	Tau fibril FP	HPGD block
N/C(=N\NC(=O)c1cccs1)c1cc2ccccc2oc1=O	?	-4%	17%	-13%[46.1 µM]	-2%	1%
Cc1sc2nc(CN3CCOCC3)nc(NS(=O)(=O)c3ccc4c(c3)OCCO4)c2c1C	-5%	2%	1.3µM*	-23%[46.1 µM]	-2%	-1%
Cc1nn(-c2ccccc2)c(Cl)c1C(=O)NCC(C)C	-17%	-14%	11%	-3%[46.1 µM]	-1%	10µM*
COCCn1c(=O)c(CCc2ccccc2)nc2cnc(OCc3ccccc3)nc21	·	·	25µM*	·	·	·
COc1ccc(S(=O)(=O)NCCC(=O)NCc2ccccc2)cc1	10%	7.9µM*[quencher]	25µM*	-5%[46.1 µM]	?	·
Cc1ccc(C(=O)c2cn(Cc3ccccc3F)c3cc4c(cc3c2=O)OCO4)cc1	-9%	-16%	·	·	-11%	·
COc1cccc(/C=C/C(=O)OCC(=O)c2cc(C)n(CC3CCCO3)c2C)c1OC (stereo not given)	?	-16%	?	-21%[46.1 µM]	-14%	·
O=c1c2cn[nH]c2[nH]c(=S)n1-c1cccc(Cl)c1	-8%	-9%	?	13%	-5%	-17%
CC(C)CC(=O)CC1(O)C(=O)Nc2ccccc21 (stereo not given)	-4%	-7%	18%	-5%	-12%	·
NNc1nc2ccccc2nc1C(F)(F)F	?	-23%	-5%	15%	-4%	·
CC(C)(C)c1cc(CN(CCO)CCO)cc(C(C)(C)C)c1O	?	-1%	2.5µM*	-6%[46.1 µM]	15%	25µM*
COC(=O)CSC1=C(C#N)C(c2ccccc2)CC(=O)N1 (stereo not given)	6%	-1%	16µM*	-11%[46.1 µM]	-1%	-19%
Cc1cc(N=CC2=C(O)CC(C)(C)CC2=O)no1	-15%	-15%	-7%	9%[46.1 µM]	1%	-1%
CCOc1ccc2nc(SC3CC(=O)N(c4ccc(OC)cc4)C3=O)sc2c1 (stereo not given)	?	-25%	16µM*	-18%[46.1 µM]	9%	-27%
COc1ccc(CCNC(=O)CSc2ccsc2[N+](=O)[O-])cc1OC	?	-27%	-12%	-2%	-1%	·
CCCC(=O)O[C@]1(C(=O)COC(C)=O)CC[C@H]2[C@@H]3C[C@H](F)C4=CC(=O)C=C[C@]4(C)[C@@]3(F)[C@@H](O)C[C@@]21C	-19%	-23%	-6%	2.5µM*	3%	-8%
COc1ccc(S(=O)(=O)N(CC(=O)NCCC(C)C)c2ccccc2)cc1OC	-4%	1%	5%	16%	1%	·
CCOC(=O)CC1C(=O)NCCN1c1nc2ccc(C)cn2c(=O)c1/C=C1\SC(=S)N(CC(C)C)C1=O (stereo not given)	?	-10%	·	-56%	2%	·
Cc1ccc(-c2cnc(C3CC3)o2)cc1S(=O)(=O)Nc1ccc(F)cc1Cl	1%	-12%	·	·	-4%	·
CC(C)c1nc(=S)c2ccccc2[nH]1	-5%	2%	14µM*	10%[46.1 µM]	-2%	?
CCc1ccccc1NC(=O)Nc1ccc2c(c1)N(CC)C(=O)c1ccccc1S2	-3%	0%	·	·	-8%	·
COC(=O)/C(=C/c1ccco1)NC(=O)c1ccco1	?	1%	10µM*	6%	-3%	-17%
O=C(NN1C(=O)/C(=C/C=C/c2ccco2)SC1=S)c1ccncc1	·	?	·	-9%	?	·
CC(=O)N1[C@H](Cc2ccccc2)C=C[C@]1(C)C(=O)NCc1ccc(C)o1	?	-8%	8%	16%	?	22µM*!
Cc1ccccc1C1C2=C(Nc3[nH]n(-c4ccccc4)c(=O)c31)c1ccccc1C2=O (stereo not given)	14µM*	?	?	-44%	-4%	-14%
SMILES	Tau ThT inhib	Tau fluor counter	ALDH1A1 block	NPSR antag	Tau fibril FP	HPGD block
Cc1cccc(-n2ncc3c(N4CC(C)CC(C)C4)ncnc32)c1 (stereo not given)	?	-18%	25µM*	-25%[46.1 µM]	7%	-30%
CC(C)=CCc1c(O)ccc2c1OC(c1ccc(O)c(O)c1)CC2=O (stereo not given)	?	?	-16%	15%	?	·
O=C(O)c1cccnc1SC1CC(=O)N(c2ccccc2)C1=O (stereo not given)	·	-5%	·	9%	-7%	·
O=C(NCCN1CCOCC1)c1ccc(N2CCCC2)c([N+](=O)[O-])c1	-8%	-1%	16µM*	7%	0%	·
CCCCNc1cc(N2CCN(C3CCCCC3)CC2)c2noc3c2c1C(=O)c1ccccc1-3	16µM*	?	·	·	7%	·
CNCc1ccccc1Sc1ccc(O)c(O)c1	4µM*	?	0.56µM*	-14%	8.9µM*	18µM*
COc1cc(C2CC(=O)n3c(nc4ccccc43)S2)cc(OC)c1OC (stereo not given)	-2%	-2%	?	1%	-1%	-9%
COC(=O)c1cc(NC(=O)Cn2c(=O)cnc3ccccc32)cc(C(=O)OC)c1	-3%	-1%	0.35µM*	-5%[46.1 µM]	1%	-19%
O=C(NCc1ccco1)c1cccc(NS(=O)(=O)c2cccc(F)c2)c1	5%	1%	?	2%	-4%	0%
COc1ccc(-c2noc(C3CCCN(S(=O)(=O)c4ccc(C)c(Cl)c4)C3)n2)cc1OC (stereo not given)	-7%	-19%	1%	-14%[46.1 µM]	-4%	·
CCCC(=O)Nc1ccc(C(=O)NNC(=O)c2cccc([N+](=O)[O-])c2)cc1	4%	0%	14%	-21%	-7%	·
CCN1CCN(c2cc(C)c3cc(NC(=O)/C=C/c4ccc(C)cc4)ccc3n2)CC1	4.5µM*	14µM*[quencher]	·	·	10%	·
Cc1ccc(S(=O)(=O)N(CC(=O)O)c2ccc(Cl)cc2)cc1	·	·	3%	·	·	-6%
O=C(NN=C1CCCC1)c1sc2ccccc2c1Cl	?	3%	16µM*	16%	10%	·
